# Measured values from PubChem BioAssay (EPA / NIEHS).
# Records with an inconclusive call do not appear. Active and inactive are the calls of the source. Rule for the calls, unless noted: active = hit-call score of the fitted dose curve at least 0.9, where 1 is the maximum; inactive = score below 0.9.
# Columns and labels:
# [1] = BSK_3C_uPAR: BioMAP Diversity Plus: 3C Assay for Urokinase-type plasminogen activator receptor (uPAR) Biomarker Activity (AID 2282998); conditions: BioMAP 3C HUVEC, uPAR biomarker ELISA; actives raise or lower the signal
# Summary of the method: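 Values derive from bidirectional curve fitting relative to DMSO, which served as baseline of activity. uPAR was measured by ELISA in human umbilical vein endothelial primary cultures 24 h after compound addition.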
# [2] = BSK_3C_VCAM1: BioMAP Diversity Plus: 3C Assay for Vascular cell adhesion molecule 1 (VCAM1) Biomarker Activity (AID 2282999); conditions: BioMAP 3C HUVEC, VCAM1 ELISA, cytokine-stimulated; actives raise or lower the signal
# Summary of the method: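 Endothelial cells from human umbilical vein are treated with test chemical. At 24 h, VCAM-1 is measured by ELISA, and responses in either direction are fitted relative to DMSO.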
# [3] = BSK_4H_Eotaxin3: BioMAP Diversity Plus: 4H Assay for Eotaxin 3 Biomarker Activity (AID 2283000); conditions: primary human endothelial cells (HUVEC); actives raise or lower the signal;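 for outcome: CCL26 protein level quantified by ELISA in parallel with SRB cytotoxicity check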
# Summary of the method: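 HUVEC, 24 h post-dose, ELISA for Eotaxin-3/CCL26. Gain or loss of signal fitted bidirectionally vs DMSO baseline.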
# [4] = molecular target: human Peroxisome Proliferator-activated Receptor alpha (PPARa), PPARA (gene 5465) (UniProt Q07869); test: ATG_PPARa_TRANS: Attagene TRANS-FACTORIAL HepG2 Assay for human Peroxisome Proliferator-activated Receptor alpha (PPARa) (AID 2283001; active = hit-call score of the fitted dose curve at least 0.9, where 1 is the maximum)
# Summary of the method: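 Reporter transcripts from GAL4-UAS units in transfected HepG2 were quantified 24 h after dosing. Detection used reverse transcription, PCR, fluorescent primer extension and capillary electrophoresis, with DMSO as baseline.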
# [5] = read-out: Intercellular Adhesion Molecule 1 (ICAM1), ICAM1 (gene 3383); test: BSK_3C_ICAM1: BioMAP Diversity Plus: 3C Assay for Intercellular Adhesion Molecule 1 (ICAM1) Biomarker Activity (AID 2283003); conditions: primary human endothelial cells (HUVEC); actives raise or lower the signal
# Summary of the method: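 Primary human umbilical vein endothelial cells in the BioMAP 3C system were exposed to chemicals for 24 h, then ICAM-1 was quantified by ELISA. Activity was fitted bidirectionally against the DMSO negative control baseline.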
# [6] = BSK_3C_Proliferation: Cell Proliferation Assessment in the BioMAP Diversity Plus: 3C Assay (AID 2283006); conditions: primary human endothelial cells (HUVEC);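 for AC50: potency may reflect either rise or fall in cell number versus DMSO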
# Summary of the method: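 Human umbilical vein endothelial cells were grown sub-confluent and exposed to chemical for 48 h, then fixed with 10% TCA and stained with 0.1% sulforhodamine B; absorbance at 560 nm gave relative cell number, fitted bidirectionally against DMSO baseline.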
# [7] = molecular target: human Retinoid X Receptor beta (RXRb), RXRB (gene 6257) (UniProt P28702); test: ATG_RXRb_TRANS: Attagene TRANS-FACTORIAL HepG2 Assay for human Retinoid X Receptor beta (RXRb) (AID 2283013; active = hit-call score of the fitted dose curve at least 0.9, where 1 is the maximum)
# Summary of the method: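 HepG2 cells transiently transfected with multiplexed reporter units driven by GAL4-UAS and exogenous chimeric NR-Gal4 proteins; treated 24 h. Reporter mRNA measured by RT-PCR, 6-FAM labelling and capillary electrophoresis; gain-of-signal fitted versus DMSO baseline.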
# [8] = read-out: E-selectin (Homo sapiens) (UniProt P16581); test: BSK_3C_Eselectin: BioMAP Diversity Plus: 3C Assay for Eselectin Biomarker Activity (AID 2283015); conditions: primary human endothelial cells (HUVEC); actives raise or lower the signal;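 for outcome: cell surface E-selectin protein quantified by ELISA 24 h after dosing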
# Summary of the method: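 Primary human umbilical vein endothelial cells (3C system) were dosed with chemical and cell-surface E-selectin measured by ELISA 24 h later. Bidirectional curve fitting used DMSO as negative control and baseline.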
# [9] = read-out: Interleukin-1 alpha (IL1a), IL1A (gene 3552); test: BSK_BE3C_IL1a: BioMAP Diversity Plus: BE3C Assay for Interleukin-1 alpha (IL1a) Biomarker Activity (AID 2283016); conditions: primary human bronchial epithelial cells; actives raise or lower the signal
# Summary of the method: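 Human primary bronchial epithelial cells (BE3C system) were dosed with compound and IL-1a measured by ELISA 24 h later. Activity was fitted bidirectionally against DMSO baseline; cytotoxicity was tracked in parallel cultures by SRB total-protein staining.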
# [10] = read-out: Monocyte Chemoattractant Protein-1 (MCP1), CCL2 (gene 6347); test: BSK_3C_MCP1: BioMAP Diversity Plus: 3C Assay for Monocyte Chemoattractant Protein-1 (MCP1) Biomarker Activity (AID 2283017); conditions: primary human endothelial cells (HUVEC); actives raise or lower the signal
# Summary of the method: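 Primary human umbilical vein endothelial cells (3C system) were exposed to test chemical for 24 h, after which MCP-1 was quantified by ELISA. Activity was fitted bidirectionally against DMSO as negative control and baseline.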
# [11] = read-out: Monocyte Chemoattractant Protein-1 (MCP1), CCL2 (gene 6347); test: BSK_4H_MCP1: BioMAP Diversity Plus: 4H Assay for Monocyte Chemoattractant Protein-1 (MCP1) Biomarker Activity (AID 2283018); conditions: primary human endothelial cells (HUVEC); actives raise or lower the signal
# Summary of the method: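 Human umbilical vein endothelial cells (4H system) dosed with chemical; MCP-1 measured by ELISA 24 h after dosing. Bidirectional curve fitting against DMSO negative control as baseline; parallel SRB total-protein staining tracks overt cytotoxicity.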
# [12] = molecular target: Peroxisome proliferator-activated receptor gamma (Homo sapiens) (UniProt P37231); test: ATG_PPARg_TRANS: Attagene TRANS-FACTORIAL HepG2 Assay for human Peroxisome Proliferator-activated Receptor-gamma (PPARg) (AID 2283007; active = hit-call score of the fitted dose curve at least 0.9, where 1 is the maximum)
# Summary of the method: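 HepG2 cells transiently transfected with multiplexed GAL4-UAS reporter units and exogenous chimeric NR-Gal4 proteins; reporter mRNA quantified after 24 h compound exposure by RT-PCR, fluorescent labelling, HpaI digestion and capillary electrophoresis; gain-of-signal fitted versus DMSO baseline.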
# [13] = molecular target: Nuclear receptor subfamily 1 group I member 2 (Homo sapiens) (UniProt O75469); test: ATG_PXR_TRANS: Attagene TRANS-FACTORIAL HepG2 Assay for human Pregnane X Receptor (PXR) (AID 2283008; active = hit-call score of the fitted dose curve at least 0.9, where 1 is the maximum)
# Summary of the method: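 HepG2 cells transiently transfected with multiple reporter units, here a PXR-GAL4 chimera driving a GAL4-UAS reporter; 24 h compound exposure. Reporter mRNA measured by RT-PCR, FAM labelling and capillary electrophoresis; gain of signal fitted against DMSO baseline.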
# [14] = molecular target: Retinoic acid receptor RXR-alpha (Homo sapiens) (UniProt P19793); test: ATG_RXRa_TRANS: Attagene TRANS-FACTORIAL HepG2 Assay for human Retinoid X Receptor alpha (RXRa) (AID 2283012; active = hit-call score of the fitted dose curve at least 0.9, where 1 is the maximum)
# Summary of the method: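 HepG2 cells transiently transfected with multiplexed GAL4-UAS reporter units and chimeric NR-GAL4 fusions, dosed 24 h. Reporter mRNA measured by RT-PCR, FAM labelling, HpaI digestion and capillary electrophoresis; gain-of-signal fitted relative to DMSO baseline.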
# [15] = molecular target: human Thyroid Receptor alpha (THRa1), THRA (gene 7067) (UniProt P10827); test: ATG_THRa1_TRANS: Attagene TRANS-FACTORIAL HepG2 Assay for human Thyroid Receptor alpha (THRa1) (AID 2283014; active = hit-call score of the fitted dose curve at least 0.9, where 1 is the maximum)
# Summary of the method: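 HepG2 cells transiently transfected with multiplexed GAL4-UAS reporter units for exogenous chimeric THRa1-Gal4; reporter mRNA measured 24 h after dosing by RT-PCR, 6-FAM labelling, HpaI digestion and capillary electrophoresis. Gain-of-signal fitted versus DMSO baseline.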
# Sequence of E-selectin (Homo sapiens) (P16581 whole entry, looked up): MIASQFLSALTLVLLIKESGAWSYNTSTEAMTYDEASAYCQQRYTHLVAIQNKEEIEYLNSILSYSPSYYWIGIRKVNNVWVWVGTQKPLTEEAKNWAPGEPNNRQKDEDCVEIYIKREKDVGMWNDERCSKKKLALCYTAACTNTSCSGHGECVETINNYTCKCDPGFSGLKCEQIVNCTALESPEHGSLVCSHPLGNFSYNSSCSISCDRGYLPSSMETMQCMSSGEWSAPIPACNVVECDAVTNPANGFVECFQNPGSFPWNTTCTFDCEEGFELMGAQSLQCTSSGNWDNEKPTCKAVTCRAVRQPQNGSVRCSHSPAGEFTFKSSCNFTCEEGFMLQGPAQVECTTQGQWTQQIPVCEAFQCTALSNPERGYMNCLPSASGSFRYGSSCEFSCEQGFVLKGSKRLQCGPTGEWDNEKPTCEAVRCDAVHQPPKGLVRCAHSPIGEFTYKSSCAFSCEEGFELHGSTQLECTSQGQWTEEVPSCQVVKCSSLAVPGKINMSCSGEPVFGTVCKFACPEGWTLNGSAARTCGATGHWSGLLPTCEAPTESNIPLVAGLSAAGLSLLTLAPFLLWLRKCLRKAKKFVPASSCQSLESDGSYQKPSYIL
# Sequence of Peroxisome proliferator-activated receptor gamma (Homo sapiens) (P37231 whole entry, looked up, the tested form may be a part): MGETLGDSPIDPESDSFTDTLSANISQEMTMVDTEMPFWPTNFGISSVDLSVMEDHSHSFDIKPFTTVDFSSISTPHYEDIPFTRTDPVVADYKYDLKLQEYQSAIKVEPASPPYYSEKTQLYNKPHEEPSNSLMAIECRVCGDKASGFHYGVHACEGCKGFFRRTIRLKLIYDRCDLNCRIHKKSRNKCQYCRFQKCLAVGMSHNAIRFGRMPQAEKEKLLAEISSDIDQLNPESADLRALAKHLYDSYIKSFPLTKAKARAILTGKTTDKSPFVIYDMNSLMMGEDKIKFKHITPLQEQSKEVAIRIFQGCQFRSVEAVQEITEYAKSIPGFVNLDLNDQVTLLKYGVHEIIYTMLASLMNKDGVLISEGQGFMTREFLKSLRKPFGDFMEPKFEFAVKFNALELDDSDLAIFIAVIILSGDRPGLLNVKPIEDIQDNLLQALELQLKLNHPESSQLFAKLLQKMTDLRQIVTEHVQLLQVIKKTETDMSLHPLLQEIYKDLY
# Sequence of Retinoic acid receptor RXR-alpha (Homo sapiens) (P19793 whole entry, looked up, the tested form may be a part): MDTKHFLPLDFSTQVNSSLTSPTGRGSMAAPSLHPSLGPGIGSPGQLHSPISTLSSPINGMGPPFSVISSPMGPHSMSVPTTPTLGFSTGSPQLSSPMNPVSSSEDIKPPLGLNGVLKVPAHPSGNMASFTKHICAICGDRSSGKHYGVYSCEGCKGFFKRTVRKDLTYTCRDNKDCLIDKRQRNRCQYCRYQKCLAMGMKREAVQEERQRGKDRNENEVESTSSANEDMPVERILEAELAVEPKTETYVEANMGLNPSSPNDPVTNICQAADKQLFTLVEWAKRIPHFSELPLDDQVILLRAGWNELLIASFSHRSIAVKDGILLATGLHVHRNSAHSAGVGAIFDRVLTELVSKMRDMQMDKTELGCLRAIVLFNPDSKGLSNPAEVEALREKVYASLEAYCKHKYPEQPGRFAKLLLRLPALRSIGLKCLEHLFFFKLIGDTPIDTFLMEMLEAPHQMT
# Sequence of Nuclear receptor subfamily 1 group I member 2 (Homo sapiens) (O75469 whole entry, looked up, the tested form may be a part): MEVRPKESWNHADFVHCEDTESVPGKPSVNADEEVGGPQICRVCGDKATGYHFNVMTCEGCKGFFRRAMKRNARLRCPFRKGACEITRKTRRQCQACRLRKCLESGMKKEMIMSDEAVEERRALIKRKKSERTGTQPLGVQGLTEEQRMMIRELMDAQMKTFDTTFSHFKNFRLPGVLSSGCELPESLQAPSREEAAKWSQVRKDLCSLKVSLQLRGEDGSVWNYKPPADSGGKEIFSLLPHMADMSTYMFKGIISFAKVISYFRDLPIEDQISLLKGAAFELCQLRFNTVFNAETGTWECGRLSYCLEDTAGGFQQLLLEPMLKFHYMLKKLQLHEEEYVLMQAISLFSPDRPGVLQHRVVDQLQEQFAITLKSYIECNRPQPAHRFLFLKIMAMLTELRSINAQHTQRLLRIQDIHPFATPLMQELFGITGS
# Sequence of human Retinoid X Receptor beta (RXRb), RXRB (gene 6257) (P28702 whole entry, looked up, the tested form may be a part): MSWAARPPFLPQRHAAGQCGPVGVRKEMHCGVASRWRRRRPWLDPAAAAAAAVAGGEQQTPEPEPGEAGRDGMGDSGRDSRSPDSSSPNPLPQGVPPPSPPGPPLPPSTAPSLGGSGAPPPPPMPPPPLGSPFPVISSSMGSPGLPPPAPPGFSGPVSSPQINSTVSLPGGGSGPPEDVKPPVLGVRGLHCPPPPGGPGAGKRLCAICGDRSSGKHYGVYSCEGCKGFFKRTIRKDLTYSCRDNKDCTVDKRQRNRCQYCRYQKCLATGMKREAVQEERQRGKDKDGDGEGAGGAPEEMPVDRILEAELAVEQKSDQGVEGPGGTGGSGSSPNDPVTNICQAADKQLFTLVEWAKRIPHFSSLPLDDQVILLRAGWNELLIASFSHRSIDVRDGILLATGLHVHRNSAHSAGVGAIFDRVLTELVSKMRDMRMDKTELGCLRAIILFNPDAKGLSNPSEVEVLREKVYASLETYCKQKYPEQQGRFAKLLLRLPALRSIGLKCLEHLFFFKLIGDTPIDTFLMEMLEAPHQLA
# Sequence of human Peroxisome Proliferator-activated Receptor alpha (PPARa), PPARA (gene 5465) (Q07869 whole entry, looked up, the tested form may be a part): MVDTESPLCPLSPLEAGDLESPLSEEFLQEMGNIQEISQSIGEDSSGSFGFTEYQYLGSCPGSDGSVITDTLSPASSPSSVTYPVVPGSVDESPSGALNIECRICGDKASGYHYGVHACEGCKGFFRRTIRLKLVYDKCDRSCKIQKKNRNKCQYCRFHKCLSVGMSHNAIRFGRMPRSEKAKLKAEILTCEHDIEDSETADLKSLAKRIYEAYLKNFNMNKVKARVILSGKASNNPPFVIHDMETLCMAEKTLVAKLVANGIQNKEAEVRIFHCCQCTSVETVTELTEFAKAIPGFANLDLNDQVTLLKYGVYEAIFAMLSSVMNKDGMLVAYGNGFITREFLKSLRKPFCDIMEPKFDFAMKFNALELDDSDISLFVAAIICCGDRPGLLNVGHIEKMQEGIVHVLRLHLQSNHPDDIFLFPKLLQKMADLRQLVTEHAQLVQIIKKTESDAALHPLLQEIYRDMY
# Sequence of human Thyroid Receptor alpha (THRa1), THRA (gene 7067) (P10827 whole entry, looked up, the tested form may be a part): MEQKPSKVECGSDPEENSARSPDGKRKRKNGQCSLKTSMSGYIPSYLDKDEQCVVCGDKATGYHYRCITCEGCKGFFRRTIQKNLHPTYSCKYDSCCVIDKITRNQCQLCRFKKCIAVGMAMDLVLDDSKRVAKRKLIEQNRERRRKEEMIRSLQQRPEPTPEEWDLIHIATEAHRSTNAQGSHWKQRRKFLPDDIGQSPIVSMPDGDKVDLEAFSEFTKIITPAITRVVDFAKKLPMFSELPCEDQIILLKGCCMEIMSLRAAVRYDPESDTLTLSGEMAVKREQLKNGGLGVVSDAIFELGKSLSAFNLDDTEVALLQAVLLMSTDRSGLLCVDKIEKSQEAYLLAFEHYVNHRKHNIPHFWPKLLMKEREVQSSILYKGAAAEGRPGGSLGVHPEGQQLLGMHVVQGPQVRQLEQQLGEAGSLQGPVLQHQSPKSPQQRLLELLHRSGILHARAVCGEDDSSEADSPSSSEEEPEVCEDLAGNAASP
Structure (SMILES),AC50 [1],outcome [2],outcome [3],outcome [4],outcome [5],outcome [6],outcome [7],AC50 [8],outcome [9],AC50 [10],outcome [11],AC50 [3],AC50 [6],AC50 [12],outcome [13],outcome [14],outcome [8],outcome [10],outcome [12],outcome [15]
Cn1c(-c2ccccc2)cc(-c2ccccc2)[n+]1C,3.97 µM (active),inactive,inactive,inactive,inactive,inactive,inactive,1.56 µM (active),inactive,5.41 µM (active),inactive,,,,,,,,,
CCOP(=O)(OCC)Oc1nc(Cl)c(Cl)cc1Cl,20 µM (active),inactive,,,inactive,,inactive,,inactive,,inactive,30.5 µM (active),8.46 µM (active),30.8 µM (active),inactive,inactive,inactive,inactive,,
C=CCOC(=O)C(C)(C)OC(=O)c1cc(-n2c(=O)cc(C(F)(F)F)n(C)c2=O)ccc1Cl,2.18 µM (active),inactive,inactive,,inactive,inactive,,,inactive,,inactive,,,,inactive,inactive,inactive,inactive,inactive,inactive
